Screening results deposited in PubChem BioAssay by National Center for Advancing Translational Sciences (NCATS).
This is a sample that favours compounds with a hit; in the whole collection about 3.2% have one here.
RE007 growth inh: less growth of the S. pombe RE007 Vpr strain; S. pombe RE007 Vpr strain, BacTiter-Glo ATP luminescence, 24 h; Potency, µM (titrated, usually from 92.2 µM), inactives show top-dose activity change, negative = less growth, most hits filed as inhibitors; 0.21% of 360,000 active; AID 651644; active = well fitted falling curve with a large enough effect; inconclusive = small, poorly fitted or top-dose-only effect; inactive = no such curve, though single readings can be large or run the other way; also: nearly all actives have a fitted effect of over 50% in size
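Fission yeast RE007 carrying one integrated HIV-1 vpr copy, seeded at OD 0.01 in PMG+AL medium with 23 nL pinned compound. Grown 24 h at 30 degrees; viability read by BacTiter-Glo luminescence after 5 min.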
AmpC inh detg: AmpC beta-lactamase inhibition with detergent present | AmpC hydrolysis of nitrocefin, absorbance 480 nm, 0.01% Triton | AID 485294 | 0.041% of 370,000 active | Potency, µM (highest dose often 114 µM), without a hit: at the top dose activity change, negative = inhibition, most hits filed as inhibitors | P00811;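 also: 0% = no-compound wells and -100% = no-enzyme wells; nearly all actives have a fitted effect of over 25% in size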
Target sequence (P00811 whole entry, looked up): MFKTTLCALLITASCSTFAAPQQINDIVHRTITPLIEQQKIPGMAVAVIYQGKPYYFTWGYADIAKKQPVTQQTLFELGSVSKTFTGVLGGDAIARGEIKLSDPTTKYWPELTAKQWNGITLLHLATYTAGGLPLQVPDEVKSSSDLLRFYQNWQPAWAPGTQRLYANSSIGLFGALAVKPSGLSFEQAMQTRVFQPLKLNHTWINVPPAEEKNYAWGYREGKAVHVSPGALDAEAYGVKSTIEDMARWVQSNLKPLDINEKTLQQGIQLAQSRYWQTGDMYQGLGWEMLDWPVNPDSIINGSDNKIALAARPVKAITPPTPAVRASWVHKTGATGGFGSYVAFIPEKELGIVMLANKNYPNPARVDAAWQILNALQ
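AmpC (5.3 nM in the dispensed reagent) in 20 mM phosphate pH 7.0 with 0.01% (detergent screen) or 0.0001% Triton X-100 was preincubated with compounds for 15 min at room temperature. Nitrocefin was then added from an 800 uM solution, and hydrolysis was followed at 480 nm.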
AmpC inh no detg: inhibitors of E. coli AmpC beta-lactamase without detergent; AmpC nitrocefin hydrolysis, absorbance 480 nm, 0.0001% Triton; P00811; 0.52% of 330,000 active; Potency, µM (highest dose often 57.1 µM), inactives show top-dose activity change, negative = inhibition, actives largely listed as inhibitors;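 also: plate controls were no compound for no effect and no enzyme for full effect; nearly all actives have a fitted effect of over 20% in size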
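20 mM phosphate pH 7.0 + 0.01% (detergent screen) or 0.0001% Triton X-100; 5.3 nM AmpC reagent; cpd preinc 15 min RT; nitrocefin (800 uM stock) to start; A480 q20 s × 4 min; Activity was normalised to no-enzyme and no-compound control wells.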
AMA1 RON2 block: inhibitors of Plasmodium falciparum AMA1-RON2 interaction; AID 720542; Potency, µM (titrated, usually from 58.2 µM), for the others: at the top dose activity change, negative = inhibition, actives largely listed as inhibitors; AlphaScreen AMA1-biotinylated RON2 peptide binding; 0.2% of 360,000 active;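 also: 0% = vehicle wells and -100% = peptide control; nearly all actives have a fitted effect of over 45% in size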
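AMA1 (3D7) with his tag at 25 nM final met compounds first, then biotinylated RON2 peptide at 25 nM; detection used donor plus acceptor beads, 10 µg/mL apiece, read by AlphaScreen after 30 min at room temperature.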
Sm TGR block: inhibitors of Schistosoma mansoni thioredoxin glutathione reductase; AID 485364; 3% of 360,000 active; Potency, µM (titrated, usually from 114 µM), for inactives: at the highest dose activity change, negative = inhibition, hits mostly inhibitors; Q962Y6; purified TGR, DTNB reduction, TNB absorbance 405 nm; also: nearly all actives have a fitted effect of over 60% in size
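TGR 20 nM + NADPH 100 uM (dispensed conc.), cpd preinc 15 min RT; start with NADPH (500 uM addition) then DTNB (15 mM addition). Kinetic TNB absorbance, 405 nm filter. Four-parameter Hill fit across titration.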
An asterisk follows results filed as active; ? = inconclusive; . = no result shown; [ ] = another dose, or the depositor's remark. Unless noted, calls follow the shape of the dose curve; as a rule, active = well fitted curve in the direction sought with a large enough effect; inconclusive = small, poorly fitted or top-dose-only effect, or another doubt; inactive = no such curve, though single readings can be large; an effect the other way counts as inactive or inconclusive. Unless noted, % is scaled to controls: 0 for no effect and ±100 for the full control effect; potency is read from the fitted curve at half-maximal effect.

SMILES	RE007 growth inh	AmpC inh detg	AmpC inh no detg	AMA1 RON2 block	Sm TGR block
CCOc1ccc(CC(=O)N2CCc3cc(OC)c(OC)cc3C2COc2ccc3c(C)cc(=O)oc3c2)cc1 (centres undefined)	.	7%	.	.	16%
Cc1ccccc1NC1=C(Cl)C(=O)OC1OC(=O)c1ccccc1C (centres undefined)	21%	20µM*	10µM*	-8%	?
CCOc1ccccc1C(=O)N(Cc1ccco1)Cc1ccco1	.	23%	.	.	-2%
COc1cc(C(=O)N/N=C/c2coc3ccccc3c2=O)cc(OC)c1OC	-11%	-14%	-28%	60%	45µM*
O=C(O)CCc1ccc(-c2cccs2)n1CC(=O)Nc1ccccc1C(F)(F)F	-13%	4%	-19%	1%	?
CC(=O)N1CCC2(CC1)C(C#N)=C(N)Oc1n[nH]c(C(F)(F)F)c12	0%	0%	-14%	0%	28µM*
O=C(NCCCO)/C(=C\c1ccco1)NC(=O)c1ccc(Br)o1	-11%	?	-7%	-2%[11.6 µM]	?
O=C1CSC(c2cn(-c3ccccc3)nc2-c2cc3ccccc3oc2=O)N1Cc1ccco1 (centres undefined)	-14%	?	10%	1%	22µM*
O=c1[nH]c(=O)n(Cc2ccco2)c(O)c1C=NCc1ccco1	3%	-3%	-18%	-20%	25µM*
Cc1nn(CC(=O)Nc2ccccc2F)c(=O)c2c(C)n(-c3ccc(Cl)cc3)nc12	.	-6%	.	.	0%
COC(=O)C1(Cc2ccc(O)cc2)OC(=O)C(O)=C1c1ccc(O)cc1 (centres undefined)	6%	-1%	-52%	-29%	16µM*
O=C(NCCc1ccc(O)cc1)c1ccc(Cl)cc1	0%	-10%	73%	3%	8%
COc1ccc(C)cc1NCc1ccc([N+](=O)[O-])cc1	5%	-17%	-20%	?	-4%
O=C(N/N=C/c1ccc(Sc2ccccn2)o1)c1cc2ccccc2cc1O	-14%	1%	18µM*	55%	-1%
CCCCn1c(=O)n(CC2CCC(C(=O)NCCCOC)CC2)c(=O)c2sccc21 (centres undefined)	.	21%	.	.	1%
CCOc1cc(C(=O)Nc2ccc(C(=O)NCCN(CC)CC)cc2)ccc1OCC(=O)N1CCOCC1	-9%	?	-7%	10%	35µM*
O=c1c2ccccc2c(-c2cccc(C(F)(F)F)c2)nn1-c1ccccc1	-1%	0%	-3%	1%	-6%
CC1CCN(S(=O)(=O)c2ccc(NC(=O)Cc3ccc(S(=O)(=O)N4CCOCC4)s3)cc2)CC1	-7%	-5%	-14%	-19%	79µM*
S=C(NCc1ccco1)Nc1cc(-c2ccccc2)[nH]n1	0%	-2%	16µM*	22%	16µM*
COc1cc2c(cc1NC(=O)CSc1nnc(Cc3cccs3)n1Cc1ccco1)oc1ccccc12	-7%	-7%	-8%	-8%	-17%
Cc1ccc(-n2nc3ccc(NC(=O)c4ccco4)cc3n2)cc1	23%	?	-5%	-2%	-5%
CCOc1ccc(CN2CCNC(=O)C2CC(=O)NCCC2=CCCCC2)cc1 (centres undefined)	1%	0%	114%	25%	-26%[57.1 µM]
C=CCn1c(O)c(N=Nc2ccccc2)c2ccccc21	4%	-8%	-18%	8%	40µM*
O=c1c2ccccc2c(=O)n(-c2ccccc2)n1CCCCBr	8%	.	.	-3%	.
CN(C)c1ccc(C(CNS(=O)(=O)c2ccc(F)c(F)c2)c2c[nH]c3ccccc23)cc1 (centres undefined)	11%	-5%	-40%	14µM*	-17%
COc1ccc(CNC(=O)c2cc(C)nc3c2c(C)nn3-c2cccc(Cl)c2C)cc1	.	14%	.	.	8%
